The text below walks through data of PubChem BioAssay (NCI).

Each structure is given as a SMILES string. This is part of a sample that, as a whole, favours compounds with a hit. Of some 79,000 tested, about 15% had one in any assay. Values without a mark were called inactive. The source made the active and inactive calls. No stated cut-off is given here; in the data, active means growth inhibition above about 70%; inactive means the rest.

Assay [1] in a line: NCI Yeast Anticancer Drug Screen. Data for the rad50 strain (AID 155).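 Further: 0% = growth of vehicle-only cultures of the same strain.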 The conditions noted are these: S. cerevisiae rad50 strain growth inhibition, active compounds read high. The essentials: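 Compounds were tested on a yeast strain with an engineered DNA damage repair alteration; the reported value is growth inhibition normalised to vehicle treatment.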
The nature of assay [2]: NCI Yeast Anticancer Drug Screen. Data for the mec2-1 strain (AID 157). The conditions noted are these: S. cerevisiae mec2-1 strain, active compounds read high. The essentials:
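Readout is yeast growth inhibition, normalised to vehicle-treated controls, in the mec2-1 strain exposed to compound.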

Assay [3] is described as follows: NCI Yeast Anticancer Drug Screen. Data for the sgs1 mgt1 strain (AID 161).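 Further: 0% = growth of cultures given vehicle only.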 The following applies: S. cerevisiae sgs1 mgt1 strain, active compounds read high. The essentials:
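Growth of a repair-deficient yeast mutant was monitored after compound treatment and expressed as inhibition relative to vehicle-treated cultures.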

Assay [4] is described as follows: NCI Yeast Anticancer Drug Screen. Data for the cln2 rad14 strain (AID 165).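 Further: 0% = growth equal to vehicle treated cultures.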 The conditions noted are these: S. cerevisiae cln2 rad14 strain, active compounds read high. Put shortly: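 Relative to vehicle controls, growth inhibition of compound-treated cln2 rad14 yeast was recorded.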
The nature of assay [5]: NCI Yeast Anticancer Drug Screen. Data for the bub3 strain (AID 167). The following applies: S. cerevisiae bub3 mutant strain, active compounds read high. Put shortly:
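Growth of a checkpoint-deficient yeast mutant is measured after compound exposure. Values represent inhibition relative to vehicle.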

Assay [6] can be described thus: NCI Yeast Anticancer Drug Screen. Data for the mlh1 rad18 strain (AID 175). The following applies: S. cerevisiae mlh1 rad18 strain growth inhibition, active compounds read high. Put shortly: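 Test agents were incubated with a yeast strain of defined genotype (DNA damage repair defect). Inhibition of growth was derived by comparison with vehicle-exposed cultures.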
Setting [7] is: at 5.0 µM (retest, dose inferred, filed as 0.5).
Where [8] appears, read: at 50.0 µM (retest, dose inferred, filed as 5.0).

On to `CN(C)CC/C(=N\Nc1ccc(Cl)cc1)c1ccccc1`, for which the growth inhibition is 98% (active) in assay [1] (setting [7]); 99% (active) in assay [1] (setting [8]); 99.2% (active) in assay [1] (at 50.0 µM); 100% (active) in assay [2] (setting [7]); 99% (active) in assay [2] (setting [8]); 98.8% (active) in assay [2] (at 50.0 µM). Further, the growth inhibition was 100% (active) in assay [3] (setting [7]); 99% (active) in assay [3] (setting [8]); 99% (active) in assay [3] (at 50.0 µM); 96% (active) in assay [4] (setting [7]); 99% (active) in assay [4] (setting [8]); 95.9% (active) in assay [4] (at 50.0 µM). The growth inhibition in assay [5] (setting [7]) was 98% (active); in assay [5] (setting [8]), 99% (active); in assay [5] (at 50.0 µM), 99.6% (active); in assay [6] (setting [7]), 99% (active); in assay [6] (setting [8]) it was 99% (active); in assay [6] (at 50.0 µM), 98.7% (active).

For the compound `CC1=NC(C)=C(/C(C)=N/NC(=O)c2ccccc2O)C(C)/C1=C(/C)NNC(=O)c1ccccc1O` (stereo unspecified), the growth inhibition is 16% in assay [1] (setting [7]); 16% in assay [1] (setting [8]); 74.7% (active) in assay [1] (at 50.0 µM); 12% in assay [2] (setting [7]); 12% in assay [2] (setting [8]); 75% (active) in assay [2] (at 50.0 µM). Further, the growth inhibition in assay [3] (setting [7]) was -1%; in assay [3] (setting [8]), -1%; in assay [3] (at 50.0 µM), 81.1% (active); in assay [4] (setting [7]) it was -2%; in assay [4] (setting [8]), -2%; in assay [4] (at 50.0 µM) it was 62%. For the same compound, the growth inhibition in assay [5] (setting [7]) is -3%; in assay [5] (setting [8]), -3%; in assay [5] (at 50.0 µM) it was 82.8% (active); in assay [6] (setting [7]) it was 2%; in assay [6] (setting [8]), 2%; in assay [6] (at 50.0 µM) it was 80% (active).

As for `Cc1cccc(C)c1N1C(=O)C(=O)C(c2nc3ccccc3s2)/C(=N/NC(=O)c2ccccc2O)C1=O` (stereo unspecified), the growth inhibition in assay [1] (setting [7]) is 26%; in assay [1] (setting [8]), 26%; in assay [1] (at 50.0 µM), 71.9% (active); in assay [2] (setting [7]), 16%; in assay [2] (setting [8]) it was 16%; in assay [2] (at 50.0 µM), 56.2%. Besides, the growth inhibition in assay [3] (setting [7]) is 26%; in assay [3] (setting [8]), 26%; in assay [3] (at 50.0 µM), 48.9%; in assay [4] (setting [7]), 21%; in assay [4] (setting [8]) it was 21%; in assay [4] (at 50.0 µM), 69.5%. The growth inhibition in assay [5] (setting [7]) was 19%; in assay [5] (setting [8]), 19%; in assay [5] (at 50.0 µM), 66%; in assay [6] (setting [7]) it was 34%; in assay [6] (setting [8]) it was 34%; in assay [6] (at 50.0 µM), 48.5%.

Turning to `C/C(=N\NC(=S)N(C)CCN(C)C(=S)N/N=C(\C)c1ccccn1)c1ccccn1`, the growth inhibition in assay [1] (setting [7]) was -8%; in assay [1] (setting [8]) it was 99% (active); in assay [1] (at 50.0 µM), 97.5% (active); in assay [2] (setting [7]), -5%; in assay [2] (setting [8]) it was 99% (active); in assay [2] (at 50.0 µM), 97.2% (active). Moreover, the growth inhibition was -3% in assay [3] (setting [7]); 99% (active) in assay [3] (setting [8]); 97.8% (active) in assay [3] (at 50.0 µM); 4% in assay [4] (setting [7]); 99% (active) in assay [4] (setting [8]); 95.8% (active) in assay [4] (at 50.0 µM). In addition, the growth inhibition in assay [5] (setting [7]) was -10%; in assay [5] (setting [8]) it was 99% (active); in assay [5] (at 50.0 µM) it was 97% (active); in assay [6] (setting [7]), 20%; in assay [6] (setting [8]), 99% (active); in assay [6] (at 50.0 µM) it was 96.7% (active).

Regarding `COc1ccc(C2=C(Cl)C(=O)N(c3ccc(OC)cc3OC)C(=O)C2(Cl)Cl)cc1`, the growth inhibition is 4% in assay [1] (setting [7]); 42% in assay [1] (setting [8]); 74.5% (active) in assay [1] (at 50.0 µM); -9% in assay [2] (setting [7]); 36% in assay [2] (setting [8]); 89.9% (active) in assay [2] (at 50.0 µM). In addition, the growth inhibition in assay [3] (setting [7]) is 5%; in assay [3] (setting [8]), 54%; in assay [3] (at 50.0 µM), 70.8% (active); in assay [4] (setting [7]), -9%; in assay [4] (setting [8]) it was 25%; in assay [4] (at 50.0 µM), 44.5%. The growth inhibition in assay [5] (setting [7]) is -5%; in assay [5] (setting [8]), 28%; in assay [5] (at 50.0 µM) it was 56.5%; in assay [6] (setting [7]), 3%; in assay [6] (setting [8]), 8%; in assay [6] (at 50.0 µM), 79.8% (active).

On to `CCCCCCCC/C=C1\CCC(CN(C)C)C1=O` (stereo unspecified), for which the growth inhibition in assay [1] (setting [7]) was -2%; in assay [1] (setting [8]), 97% (active); in assay [1] (at 50.0 µM) it was 89.6% (active); in assay [2] (setting [7]) it was -35%; in assay [2] (setting [8]), 99% (active); in assay [2] (at 50.0 µM), 93.2% (active). Further, the growth inhibition in assay [3] (setting [7]) was -13%; in assay [3] (setting [8]), 97% (active); in assay [3] (at 50.0 µM), 90.7% (active); in assay [4] (setting [7]) it was 8%; in assay [4] (setting [8]), 95% (active); in assay [4] (at 50.0 µM) it was 89.5% (active). Moreover, the growth inhibition in assay [5] (setting [7]) is -23%; in assay [5] (setting [8]), 98% (active); in assay [5] (at 50.0 µM), 89.6% (active); in assay [6] (setting [7]), -19%; in assay [6] (setting [8]), 97% (active); in assay [6] (at 50.0 µM) it was 89.1% (active).

As for `O=[N+]([O-])c1ccc(Cc2nc3ccccc3s2)cc1`, the growth inhibition is 32% in assay [1] (setting [7]); 82% (active) in assay [1] (setting [8]); 36.8% in assay [1] (at 50.0 µM); 27% in assay [2] (setting [7]); 95% (active) in assay [2] (setting [8]); 14.2% in assay [2] (at 50.0 µM). Moreover, the growth inhibition in assay [3] (setting [7]) was 47%; in assay [3] (setting [8]) it was 96% (active); in assay [3] (at 50.0 µM), 6.3%; in assay [4] (setting [7]), 32%; in assay [4] (setting [8]) it was 53%; in assay [4] (at 50.0 µM) it was 22.4%. Besides, the growth inhibition in assay [5] (setting [7]) is 41%; in assay [5] (setting [8]) it was 97% (active); in assay [5] (at 50.0 µM), 65.4%; in assay [6] (setting [7]), 52%; in assay [6] (setting [8]), 93% (active); in assay [6] (at 50.0 µM), 30.9%.
